Measurements published in paper PMC8769072, “Proteome‐scale mapping of binding sites in the unstructured regions of the human proteome” (Molecular Systems Biology, 2022).

B1: KLF12, Q9Y4X4 (peptide)
chain: TVITSVSSASSSSTVL
B2: TTLL5, Q6EMB2 (peptide)
chain: MPIVMARDLEETASSS
B3: ARAP2, Q8WZ64 (peptide)
chain: SGSVQTSSPPQLETVR
B4: ABHD12, Q8N2K0 (peptide)
chain: VALEHERAAAAGSSSS
B5: KIAA0408, Q6ZU52 (peptide)
chain: HVSNDASSSVAESSSP
B6: GRM1, Q13255 (peptide)
chain: ASGSSVPSSPVSESVL
B7: MAGEE1, Q9HCI5 (peptide)
chain: AYEGPSTSVVPTPDEG
B8: SALL1, Q9NSC2 (peptide)
chain: SGMVTNSVPTASSSVL
B9: ZFP36, P26651 (peptide)
chain: LAGPSLSSSSFSPSSS
B10: GPR179, Q6PRD1 (peptide)
chain: SLQNQQNAHTSRMLQV
B11: KAT6A, Q92794 (peptide)
chain: DVPSVSDHSQQVVDSG
B12: POM121, Q96HA1 (peptide)
chain: SFGINVATPGSSTTTG
B13: EPHA2, P29317 (peptide)
chain: LPSTSGSEGVPFRTVS
B14: WBP1, Q96G27 (peptide)
chain: PLTASSEQTAASSSSS
B15: ESR1, P03372 (peptide)
chain: QSHLATAGSTSSHSLQ
B16: SPTBN4, Q9H254 (peptide)
chain: EHAEIARWGQTLPTTS
B17: ARNTL2, Q8WYA1 (peptide)
chain: SAMSVPGMSTGTVLGA
B18: HIPK2, Q9H2X6 (peptide)
chain: AASTSVTAGWGDVASS
B19: SAMD4A, Q9UPU9 (peptide)
chain: SSVPTTINTIGTSTST
B20: BSN, Q9UPA5 (peptide)
chain: DASSQTRMVHASASTS
B21: MAP3K1, Q13233 (peptide)
chain: GPSSSTTTTTTTTEQP
B22: NXF1, Q9UBU9 (peptide)
chain: AMPAPTPSSSPVPTLS
B23: PHC3, Q8NDX5 (peptide)
chain: MDTEPNPGTSSVSTTT
B24: SS18, Q15532 (peptide)
chain: MPSSSHGSMGGYNHSV
B25: MARK1, Q9P0L2 (peptide)
chain: MSVSSISSAGSSVASA
B26: SYNE2, Q8WXH0 (peptide)
chain: DRASSSSGTIVQEAYG
B27: AHNAK2, Q8IVF2 (peptide)
chain: VSAPGRSIEASVDVPA
B28: SAP130, Q9H0E3 (peptide)
chain: TVPSHSSHATAVTTSN
B29: PRDM2, Q13029 (peptide)
chain: SSSSPSPPPLSAISSV
B30: MEX3B, Q6ZN04 (peptide)
chain: SASSSASSSASSSSVV
B31: TUBGCP5, Q96RT8 (peptide)
chain: ALSDSPSNSSYVETPR
B32: PER3, P56645 (peptide)
chain: GSSGSQEQLVSIASSS
B33: TP73, O15350 (peptide)
chain: VPANGEMSSSHSAQSM
B34: TCF7L2, Q9NQB0 (peptide)
chain: SIAQPSTSSLHSHSSL
B35: SCN1A, P35498 (peptide)
chain: TVDANGVVSLVGGPSV
B36: UNC13B, O14795 (peptide)
chain: TDSIHSAHSSHSLSRD
B37: TRIP12, Q14669 (peptide)
chain: SSSAASTSSSSSAVAS
B38: IPCEF1, Q8WWN9 (peptide)
chain: ASSSSPSLSGTSYSFS
B39: PROSER1, Q86XN7 (peptide)
chain: PVQSPLATAASASTSV
B40: PARN, O95453 (peptide)
chain: GISDGPSVSALTNGFD
B41: MAMLD1, Q13495 (peptide)
chain: SQVTGMSLQIPSSSTG
B42: MAGEA8, P43361 (peptide)
chain: ASSSLTVTDSTLWSQS
B43: RNF135, Q8IUD6 (peptide)
chain: QGELLEAPSSSSAPLP
B44: ISL1, P61371 (peptide)
chain: PGSNSTGSEVASMSSQ
B45: LBR, Q14739 (peptide)
chain: LLNFPPPLPALYELWE
B46: INPPL1, O15357 (peptide)
chain: FPPPPLPDSAIFLPPS
B47: RAPH1, Q70E73 (peptide)
chain: FPPPPPETELPLPPIE
B48: ILDR1, Q86SU0 (peptide)
chain: MAWPKLPAPWLLLATW
B49: C1orf159, Q96HA4 (peptide)
chain: LVPPALDLSWIWPAPP
B50: KIAA1522, Q9P206 (peptide)
chain: SMADFPPPEEAFFSVA
B51: PAX1, P15863 (peptide)
chain: LWPDPPHFLYWSGFLG
B52: TEX44, Q53QW1 (peptide)
chain: GDLQTWFFPPPPAGSV
B53: VCL, P18206 (peptide)
chain: DFPPPPPDLEQLRLTD
B54: SBNO2, Q9Y2G9 (peptide)
chain: EAFPPPPHFSFPAPLS
B55: CYP4A11, Q02928 (peptide)
chain: FPAPPSHWLFGHIQEL
B56: FAF2, Q96CS3 (peptide)
chain: IPSEEWPNPPTLQEAG
B57: SHROOM3, Q8TF72 (peptide)
chain: VYSMDDFPPPPPHTVA
B58: KIF23, Q02241 (peptide)
chain: DVVLQSFPPLPSAEIL
B59: MRPL43, Q8N983 (peptide)
chain: WPDPPDLPTVDPISSS
B60: DMTN, Q08495 (peptide)
chain: PAKIETDYWPAPPSLA
B61: NHSL1, Q5SYE7 (peptide)
chain: SPVFPPPPPEALIPFA
B62: XIRP2, A4UGR9 (peptide)
chain: EFPPPPPDVLQTSVDV

Experiments:
[1] = biological target: USP7 53-206, Q93009
[2] = biological target: VASP 1-114, P50552
Sequence of VASP 1-114, P50552 (P50552 1-114): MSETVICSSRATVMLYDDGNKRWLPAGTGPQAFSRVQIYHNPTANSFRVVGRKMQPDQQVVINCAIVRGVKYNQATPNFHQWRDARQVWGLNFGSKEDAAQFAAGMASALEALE

Sequence of USP7 53-206, Q93009 (Q93009 53-206): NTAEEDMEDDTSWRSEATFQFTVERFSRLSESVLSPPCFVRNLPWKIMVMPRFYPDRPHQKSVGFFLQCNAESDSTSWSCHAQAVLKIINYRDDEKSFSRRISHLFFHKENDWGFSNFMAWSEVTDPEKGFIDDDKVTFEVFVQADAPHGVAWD

Binder | selected by phage display [1] | selected by phage display [2]
B1 | confidence 4 (active) | –
B2 | confidence 3 (active) | –
B3 | confidence 2 (active) | –
B4 | confidence 3 (active) | –
B5 | confidence 3 (active) | –
B6 | confidence 4 (active) | –
B7 | confidence 4 (active) | –
B8 | confidence 4 (active) | –
B9 | confidence 2 (active) | –
B10 | confidence 2 (active) | –
B11 | confidence 3 (active) | –
B12 | confidence 3 (active) | –
B13 | confidence 2 (active) | –
B14 | confidence 2 (active) | –
B15 | confidence 3 (active) | –
B16 | confidence 2 (active) | –
B17 | confidence 2 (active) | –
B18 | confidence 2 (active) | –
B19 | confidence 2 (active) | –
B20 | confidence 3 (active) | –
B21 | confidence 3 (active) | –

Binder | selected by phage display [1] | selected by phage display [2]
B22 | confidence 2 (active) | –
B23 | confidence 2 (active) | –
B24 | confidence 2 (active) | –
B25 | confidence 3 (active) | –
B26 | confidence 2 (active) | –
B27 | confidence 2 (active) | –
B28 | confidence 4 (active) | –
B29 | confidence 2 (active) | –
B30 | confidence 4 (active) | –
B31 | confidence 3 (active) | –
B32 | confidence 3 (active) | –
B33 | confidence 3 (active) | –
B34 | confidence 3 (active) | –
B35 | confidence 3 (active) | –
B36 | confidence 2 (active) | –
B37 | confidence 2 (active) | –
B38 | confidence 4 (active) | –
B39 | confidence 3 (active) | –
B40 | confidence 3 (active) | –
B41 | confidence 3 (active) | –
B42 | confidence 3 (active) | –

Binder | selected by phage display [1] | selected by phage display [2]
B43 | confidence 2 (active) | –
B44 | confidence 3 (active) | –
B45 | – | confidence 2 (active)
B46 | – | confidence 3 (active)
B47 | – | confidence 3 (active)
B48 | – | confidence 2 (active)
B49 | – | confidence 3 (active)
B50 | – | confidence 2 (active)
B51 | – | confidence 2 (active)
B52 | – | confidence 2 (active)
B53 | – | confidence 2 (active)
B54 | – | confidence 2 (active)
B55 | – | confidence 2 (active)
B56 | – | confidence 4 (active)
B57 | – | confidence 4 (active)
B58 | – | confidence 2 (active)
B59 | – | confidence 4 (active)
B60 | – | confidence 2 (active)
B61 | – | confidence 3 (active)
B62 | – | confidence 4 (active)
